From PubChem
Sampled rows, rich in hits. Any-hit rate of the full collection: about 21%.
IL-1B inflam inh: qHTS for Inhibitors of Inflammasome Signaling: IL-1-beta AlphaLISA Primary Screen. THP-1 LPS/ATP IL-1B secretion, AlphaLISA, 16 h; stronger effect = lower value. activity change, % at 57.5 µM. 360,000 compounds, 4.7% hits. AID 743279, 2014; in the data active = activity change below about -50%; inconclusive = mostly about -30% to -49%
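Secreted IL-1B measured by AlphaLISA bead assay after 16 h compound exposure of THP-1 cells; compounds (final up to 57.5 uM) added 1 h before LPS (250 ng/mL) and ATP (1.25 mM) stimulation; lower signal means less secretion.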
ClpP mod: qHTS Assay for Activators of ClpP. ATP-dependent Clp protease proteolytic subunit (Bacillus subtilis (strain 168)), P80244. purified B. subtilis ClpP, FRET peptide cleavage, 20 min. Potency, µM (top dose mostly 57.5 µM). 340,000 compounds, 1.9% hits; active = well fitted falling curve with a large enough effect; inconclusive = small, poorly fitted or top-dose-only effect; inactive = no such curve, though single readings can be large or run the other way; also: the source files actives as falling curves though it sought activators and does not explain the sign; nearly all actives have a fitted effect of over 65% in size
Target sequence (P80244 whole entry, looked up): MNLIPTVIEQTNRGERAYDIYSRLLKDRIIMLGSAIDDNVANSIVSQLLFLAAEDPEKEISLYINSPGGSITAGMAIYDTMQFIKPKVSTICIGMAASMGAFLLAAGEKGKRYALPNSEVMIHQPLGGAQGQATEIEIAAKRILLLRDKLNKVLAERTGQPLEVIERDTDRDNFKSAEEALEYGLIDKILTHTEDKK
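ClpP 10 microg/mL final, pH 8 Tris/KCl buffer with BSA, glycerol, Tween-20; compound pinned in; FRET-FV substrate; RT 20 min; Ex320/Em430; ΔFRET vs ADEP 5.8 microM, DMSO, no enzyme.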
TDP1 cell noCPT: qHTS for Inhibitors of human tyrosyl-DNA phosphodiesterase 1 (TDP1): qHTS in cells in absence of CPT; 420,000 compounds, 15% hits; DT40 Tdp1-/- hTDP1 cells, no CPT, ATP luminescence, 48 h; Potency, µM (highest dose often 46.2 µM), most hits filed as inhibitors; also: nearly all actives have a fitted effect of over 55% in size
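Growth kinetics read by CellTiter-Glo luminescence after ≥48 hr at 37 °C. Cells: DT40 Tdp1-/- stably carrying human TDP1, 400 per well, compound exposure in the absence of CPT (DMSO vehicle).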
DT40 TDP1 CPT: qHTS for Inhibitors of human tyrosyl-DNA phosphodiesterase 1 (TDP1): qHTS in cells in presence of CPT. chicken DT40 Tdp1-/-;hTDP1 cells + 20 nM CPT, ATP luminescence, 48 h. Potency, µM (highest dose often 46.2 µM), usual class: inhibitors. 420,000 compounds, 12% hits; also: nearly all actives have a fitted effect of over 55% in size
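Chicken DT40 Tdp1-/- cells complemented with human TDP1, 400 cells/well, exposed to compounds plus 20 nM camptothecin for at least 48 h at 37 C; viability read as ATP content by CellTiter-Glo luminescence.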
DRD3 antagonist: qHTS of D3 Dopamine Receptor Antagonist: qHTS; D(3) dopamine receptor (Homo sapiens), P35462; 360,000 compounds, 2.5% hits; max response, negative = inhibition, %; D3R cells, DiscoveRx beta-arrestin luminescence, antagonist mode; stronger effect = lower value; in the data active = max response below about -50%; inconclusive = no clear call, values can overlap the other calls
Target sequence (P35462 whole entry, looked up): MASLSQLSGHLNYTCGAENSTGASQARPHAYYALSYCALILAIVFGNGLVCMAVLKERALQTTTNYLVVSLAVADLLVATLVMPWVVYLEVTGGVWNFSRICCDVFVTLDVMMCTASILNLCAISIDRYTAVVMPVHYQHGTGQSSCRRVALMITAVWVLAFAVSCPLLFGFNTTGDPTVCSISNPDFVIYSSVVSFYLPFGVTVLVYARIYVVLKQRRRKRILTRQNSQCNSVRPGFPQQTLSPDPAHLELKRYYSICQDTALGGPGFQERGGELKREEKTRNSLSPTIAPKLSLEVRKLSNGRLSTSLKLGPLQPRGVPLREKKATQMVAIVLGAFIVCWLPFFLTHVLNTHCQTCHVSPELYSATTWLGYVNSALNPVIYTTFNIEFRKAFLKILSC
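Cells expressing the human receptor were seeded at 1500 cells/well, incubated overnight at 37 degrees C in 5% CO2, then exposed to library compounds with dopamine controls for 90 minutes at 37 degrees C before luminescent detection.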
D3 ag: qHTS of D3 Dopamine Receptor Agonist: qHTS | D(3) dopamine receptor (Homo sapiens), P35462 | 410,000 compounds, 0.58% hits | D3R DiscoveRx beta-arrestin cells, luminescence, 90 min | AID 652048, 2013 | max activation, %; in the data active = max activation above about 30%
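Cells at 1500/well, incubated overnight, then treated with pinned compounds (dopamine as control) for 90 min at 37 degrees C. DiscoveRx reagent added for 30 - 60 minutes at room temperature; luminescence read.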
Large screens that a line does not name were inactive. Unless noted, calls follow the shape of the dose curve; as a rule, active = well fitted inhibition curve with a large enough effect; inconclusive = small, poorly fitted or top-dose-only effect; inactive = flat fitted curve, though single readings scatter.

Cc1c(C(=O)N2CC(C)OC(C)C2)sc2nc(-c3ccc(F)cc3)cn12 (stereo not given)	TDP1 cell noCPT 18µM, DT40 TDP1 CPT inconclusive
O=S(=O)(Nc1ccc(C(O)(C(F)(F)F)C(F)(F)F)cc1)c1ccc(Cl)c2nonc12	IL-1B inflam inh -114, TDP1 cell noCPT 15µM, DT40 TDP1 CPT 13µM
Cn1c(COc2ccc(Cl)cc2)nnc1SCc1ncc(-c2ccccc2)o1	TDP1 cell noCPT 16µM, DT40 TDP1 CPT inconclusive
O=C(NN=Cc1ccc(F)cc1)C1CC1	none (no result: ClpP mod)
Cc1ccc(S(=O)(=O)Nc2cccc(-c3ccc(N4CCCC4)nn3)c2)c(C)c1	TDP1 cell noCPT inconclusive (no result: IL-1B inflam inh, DRD3 antagonist)
Cc1cc(C)c(COCc2cc(/C=N/O)c(C)cc2C)cc1/C=N/O	IL-1B inflam inh -83, TDP1 cell noCPT inconclusive, DT40 TDP1 CPT inconclusive
CCOc1ccccc1-c1nc(CN2CCCN(C(=O)c3ccco3)CC2)c(C)o1	TDP1 cell noCPT inconclusive, DT40 TDP1 CPT inconclusive, DRD3 antagonist -79
COc1ccc(C(=O)N2CCC2)cc1S(=O)(=O)NCc1ccc(Cl)cc1	none
COc1ccc(C(N)c2csc(NC(=O)Nc3ccccc3C(C)(C)C)n2)cc1 (stereo not given)	TDP1 cell noCPT inconclusive, DT40 TDP1 CPT inconclusive
CCOc1ccc(-c2nnc3ccc(SCc4ccc(C(=O)OC)o4)nn23)cc1	TDP1 cell noCPT 15.8µM, DT40 TDP1 CPT inconclusive
Cc1c(NC(=O)/C=C/c2ccc(S(=O)(=O)N3CCOCC3)cc2)c(=O)n(-c2ccccc2)n1C	none (no result: ClpP mod)
CCOC(=O)c1c(C)[nH]c(C(=O)CN2C(=O)NC(C)(C)C2=O)c1C	none
Cc1ccnn1-c1ccc(C(=O)NCc2ccccc2CN2CCOCC2)cc1	TDP1 cell noCPT 18µM, DT40 TDP1 CPT 21µM (no result: ClpP mod)
Cc1ccc(S(=O)(=O)Oc2ccccc2/C=N/NC(=O)c2nn(C)cc2[N+](=O)[O-])cc1	IL-1B inflam inh inconclusive, TDP1 cell noCPT 16µM, DT40 TDP1 CPT inconclusive
Cc1ccc(OCCCC(=O)Nc2sc3c(c2C(N)=O)CCC(C)C3)cc1 (stereo not given)	none (no result: IL-1B inflam inh, DRD3 antagonist)
Cc1nc(-c2ccc(C(=O)Nc3cc(S(N)(=O)=O)ccc3C)cc2)cs1	TDP1 cell noCPT inconclusive
COc1ccc(/C(O)=C/c2nc3ccc(C(=O)NCCc4cccc(C)c4)cc3[nH]c2=O)cc1OC	TDP1 cell noCPT 2.3µM, DT40 TDP1 CPT 2.9µM
CC1CCN(S(=O)(=O)c2ccc3c(c2)N(C)C(=O)CC(=O)N3C)CC1	TDP1 cell noCPT inconclusive, DT40 TDP1 CPT inconclusive
COC(=O)CSc1nnc(-c2ccc(OC)c(OC)c2)o1	none (no result: ClpP mod)
Cc1ccc(C2(O)CN(c3ccccc3C)C3=[N+]2CCS3)cc1 (stereo not given)	TDP1 cell noCPT 18.4µM, DT40 TDP1 CPT 11.6µM
CCOC(=O)C(CC)/C(C)=N/NC(=O)c1ccc([N+](=O)[O-])cc1 (stereo not given)	DT40 TDP1 CPT inconclusive, DRD3 antagonist -64
Cc1ccccc1Nc1cc(C(=O)NC2CCCC2)c2ccccc2n1	none (no result: IL-1B inflam inh, DRD3 antagonist)
COc1cccc(NC(=O)OCCN2CCN(Cc3ccccc3)CCC2=O)c1	D3 ag 44.0
C/C(=N\OCC(=O)NC(C)C)c1cccs1	DT40 TDP1 CPT inconclusive
OC(CNCc1ccccc1)c1ccccc1 (stereo not given)	none
COc1cccc(Cn2c(=O)n(CC3CCC(C(=O)NC(C)C)CC3)c(=O)c3sccc32)c1 (stereo not given)	none (no result: IL-1B inflam inh, DRD3 antagonist)
CC(=O)N1CCN(C(=O)c2cc3c(s2)CCC(C)C3)CC1 (stereo not given)	none
O=C(O)c1cc2n(n1)C(C(F)(F)F)CC(c1ccco1)N2 (stereo not given)	none
O=C(NC1CCN(Cc2ccccc2)CC1)C1CCN(S(=O)(=O)c2cccc3cccnc23)CC1	TDP1 cell noCPT 15µM, DT40 TDP1 CPT 18µM
